Laboratory results reported in PubChem BioAssay (Tox21).
Inconclusive results are not listed. The source made the active and inactive calls. Calls follow the shape of the dose curve; as a rule, active = well fitted curve in the direction sought with a large enough effect in the repeat runs; inconclusive = weak or mixed curves; inactive = no such curve, though single readings can be large; an effect the other way counts as inactive or inconclusive.

Experiments:
[1] = A CellTox Green Cytotoxicity Assay to monitor cytotoxicity in HEK293 cells - 40 hour (AID 1224871); also: nearly all actives have a fitted effect of over 45% in size
How it was run: (§1)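 Cytotoxicity was tracked continuously in HEK293 cells by a DNA-binding dye excluded from viable cells. Compounds were transferred in DMSO 5 h after seeding; fluorescence was recorded at intervals up to 40 h.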

[2] = qHTS RealTime-Glo MT Cell Viability Assay in HEK293 cells - 16 hour (AID 1224872); also: top concentration of the series differs between compounds; nearly all actives have a fitted effect of over 50% in size
How it was run: (§2)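 HEK293 cells were seeded at 600 cells/well together with NanoLuc luciferase and cell-permeant prosubstrate, preincubated 5 h at 37 C/5% CO2, then given compound in DMSO by pintool. Luminescence from viable-cell prosubstrate reduction was read repeatedly over 40 h.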

[3] = qHTS RealTime-Glo MT Cell Viability Assay in HepG2 cells - 8 hour (AID 1224873); also: nearly all actives have a fitted effect of over 55% in size
How it was run: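 HepG2 cells mixed with RealTime-Glo MT reagents (NanoLuc plus cell-permeant prosubstrate) were seeded at 600 cells/well, incubated 5 h at 37 C/5% CO2, then pinned with compounds in DMSO; nonlytic luminescence tracked viability during 40 h treatment.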

[4] = qHTS RealTime-Glo MT Cell Viability Assay in HEK293 cells - 40 hour (AID 1224874); conditions: RealTime-Glo luminescence; max response: active compounds read low; also: nearly all actives have a fitted effect of over 50% in size
How it was run: (§3)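 Nonlytic bioluminescent viability monitoring. HEK293 at 600 cells/well with reagent; 5 h settle; compound transfer by pintool; plates held at 37 C and read at set time points.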

[5] = A CellTox Green Cytotoxicity Assay to monitor cytotoxicity in HEK293 cells - 24 hour (AID 1224875); also: series mostly up to about 77 µM; nearly all actives have a fitted effect of over 45% in size
How it was run: as §1

[6] = A CellTox Green Cytotoxicity Assay to monitor cytotoxicity in HepG2 cells - 16 hour (AID 1224876); also: nearly all actives have a fitted effect of over 45% in size
How it was run: (§4)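 Real-time, homogeneous cytotoxicity readout: dead-cell DNA staining by CellTox Green in HepG2 monolayers, fluorescence measured at timed intervals up to 40 h of continuous compound exposure.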

[7] = qHTS RealTime-Glo MT Cell Viability Assay in HepG2 cells - 32 hour (AID 1224877); also: nearly all actives have a fitted effect of over 55% in size
How it was run: (§5)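 HepG2 cells were seeded at 600 cells/well together with NanoLuc luciferase and a cell-permeant prosubstrate, preincubated 5 h at 37 C/5% CO2, then pin-dosed with compounds in DMSO. Nonlytic luminescence from viable cells was read at each time point.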

[8] = A CellTox Green Cytotoxicity Assay to monitor cytotoxicity in HepG2 cells - 24 hour (AID 1224878); also: nearly all actives have a fitted effect of over 45% in size
How it was run: as §4

[9] = A CellTox Green Cytotoxicity Assay to monitor cytotoxicity in HepG2 cells - 40 hour (AID 1224879); also: nearly all actives have a fitted effect of over 40% in size
How it was run: as §4

[10] = qHTS RealTime-Glo MT Cell Viability Assay in HEK293 cells - 0 hour (AID 1224880)
How it was run: as §3

[11] = A CellTox Green Cytotoxicity Assay to monitor cytotoxicity in HEK293 cells - 32 hour (AID 1224881); also: nearly all actives have a fitted effect of over 40% in size
How it was run: as §1

[12] = A CellTox Green Cytotoxicity Assay to monitor cytotoxicity in HepG2 cells - 0 hour (AID 1224882); also: nearly all actives have a fitted effect of over 35% in size
How it was run: as §4

[13] = A CellTox Green Cytotoxicity Assay to monitor cytotoxicity in HepG2 cells - 32 hour (AID 1224883); also: nearly all actives have a fitted effect of over 50% in size
How it was run: as §4

[14] = A CellTox Green Cytotoxicity Assay to monitor cytotoxicity in HEK293 cells - 8 hour (AID 1224884); also: nearly all actives have a fitted effect of over 35% in size
How it was run: as §1

[15] = qHTS RealTime-Glo MT Cell Viability Assay in HepG2 cells - 16 hour (AID 1224885); also: nearly all actives have a fitted effect of over 50% in size
How it was run: as §5

[16] = qHTS RealTime-Glo MT Cell Viability Assay in HEK293 cells - 24 hour (AID 1224886)
How it was run: as §2

[17] = qHTS RealTime-Glo MT Cell Viability Assay in HEK293 cells - 8 hour (AID 1224887)
How it was run: as §3

[18] = A CellTox Green Cytotoxicity Assay to monitor cytotoxicity in HEK293 cells - 16 hour (AID 1224888); also: nearly all actives have a fitted effect of over 35% in size
How it was run: as §1

[19] = A CellTox Green Cytotoxicity Assay to monitor cytotoxicity in HepG2 cells - 8 hour (AID 1224890); also: nearly all actives have a fitted effect of over 45% in size
How it was run: as §4

[20] = qHTS RealTime-Glo MT Cell Viability Assay in HepG2 cells - 0 hour (AID 1224889); also: nearly all actives have a fitted effect of over 50% in size
How it was run: as §5
% is scaled to controls: 0 for no effect and ±100 for the full control effect.

C=C(C)C(=O)OCCCCCCCCCCOC(=O)C(=C)C
inactive: Potency [1] | Potency [2] | outcome [3] | max response [4] -16.4% | Potency [5] | Potency [6] | Potency [7] | Potency [8] | Potency [9] | Potency [10] | Potency [11] | Potency [12] | Potency [13] | Potency [14] | outcome [15] | Potency [16] | Potency [17] | Potency [18] | Potency [19]

COC(=O)/C=C/C(C)=C\C=C\C(C)=C\C=C\C=C(C)\C=C\C=C(C)\C=C\C(=O)O
inactive: Potency [1] | Potency [2] | outcome [3] | max response [4] 1.87% | Potency [5] | Potency [6] | Potency [7] | Potency [8] | Potency [9] | Potency [10] | Potency [11] | Potency [12] | Potency [13] | Potency [14] | outcome [15] | Potency [16] | Potency [17] | Potency [18] | Potency [19]

O=C(O)c1cc(C(=O)O)c(C(=O)O)cc1C(=O)O
inactive: Potency [1] | Potency [2] | outcome [3] | max response [4] 0.796% | Potency [5] | Potency [6] | Potency [7] | Potency [8] | Potency [9] | Potency [10] | Potency [11] | Potency [12] | Potency [13] | Potency [14] | outcome [15] | Potency [16] | Potency [17] | Potency [18] | Potency [20] | Potency [19]

C=CC(C)CCC=C(C)C (centres undefined)
inactive: Potency [1] | Potency [2] | outcome [3] | max response [4] 0.513% | Potency [5] | Potency [6] | Potency [7] | Potency [8] | Potency [9] | Potency [10] | Potency [11] | Potency [12] | Potency [13] | Potency [14] | outcome [15] | Potency [16] | Potency [17] | Potency [18] | Potency [20] | Potency [19]

O=C(Cl)c1cc(Cl)cc(Cl)c1
inactive: Potency [1] | Potency [2] | outcome [3] | max response [4] -8.34% | Potency [5] | Potency [6] | Potency [7] | Potency [8] | Potency [9] | Potency [10] | Potency [11] | Potency [12] | Potency [13] | Potency [14] | outcome [15] | Potency [16] | Potency [17] | Potency [18] | Potency [20] | Potency [19]

CC(Cc1ccccc1)(NC(=O)CN)c1ccccc1 (centres undefined)
inactive: Potency [1] | Potency [2] | outcome [3] | max response [4] -3.14% | Potency [5] | Potency [6] | Potency [7] | Potency [8] | Potency [9] | Potency [10] | Potency [11] | Potency [12] | Potency [13] | Potency [14] | outcome [15] | Potency [16] | Potency [17] | Potency [18] | Potency [19]

O=C(c1ccco1)N1CCNCC1
inactive: Potency [1] | Potency [2] | outcome [3] | max response [4] 3.57% | Potency [5] | Potency [6] | Potency [7] | Potency [8] | Potency [9] | Potency [10] | Potency [11] | Potency [12] | Potency [13] | Potency [14] | outcome [15] | Potency [16] | Potency [17] | Potency [18] | Potency [20] | Potency [19]

C=CC(C)(O)CC/C=C(/C)CCC=C(C)C (centres undefined)
inactive: Potency [1] | Potency [2] | outcome [3] | max response [4] 0.65% | Potency [5] | Potency [6] | Potency [7] | Potency [8] | Potency [9] | Potency [10] | Potency [11] | Potency [12] | Potency [13] | Potency [14] | outcome [15] | Potency [16] | Potency [17] | Potency [18] | Potency [20] | Potency [19]

N#CCCCC(C#N)CCC#N (centres undefined)
inactive: Potency [1] | Potency [2] | outcome [3] | max response [4] 17.1% | Potency [5] | Potency [6] | Potency [7] | Potency [8] | Potency [9] | Potency [10] | Potency [11] | Potency [12] | Potency [14] | outcome [15] | Potency [16] | Potency [17] | Potency [18] | Potency [20] | Potency [19]

C=Cc1ccc(C=C)cc1
inactive: Potency [1] | Potency [2] | outcome [3] | max response [4] 11.4% | Potency [5] | Potency [6] | Potency [7] | Potency [8] | Potency [9] | Potency [10] | Potency [11] | Potency [12] | Potency [13] | Potency [14] | outcome [15] | Potency [16] | Potency [17] | Potency [20] | Potency [19]

CC(CN=Cc1ccccc1O)N=Cc1ccccc1O (centres undefined)
inactive: Potency [1] | Potency [2] | outcome [3] | max response [4] 0.376% | Potency [5] | Potency [6] | Potency [7] | Potency [8] | Potency [9] | Potency [10] | Potency [11] | Potency [12] | Potency [13] | Potency [14] | outcome [15] | Potency [16] | Potency [17] | Potency [20] | Potency [19]
